Measured values published in PubChem BioAssay AID1159580 (chemical genetic matrix, 2015).
Hit rate of the full screen: of about 5,500 compounds, about 2,000 (36%) were called active. Roughly 18% stayed inconclusive and do not appear here. Rule as the data show it: active = normalized growth mostly below about 0.91 (no sharp cut-off); inconclusive = no clear call, values can overlap the other calls; inactive = mostly above about 0.92. The list shows a part of the results.

Assay: chemical genetic growth profiling, strain panel (AID 1159580);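 also: tested at 20 µM; growth read once vehicle control cultures reached saturation at 30 °C; 1 = growth at the plate median or of vehicle wells; lower values mean less growth of the strain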
Conditions: S. cerevisiae deletion strains, growth OD
[1] = locus YHR030C, strain SLT2, active compounds read low
[2] = locus YJL095W, strain BCK1, active compounds read low

Measured: normalized growth

COc1ccc(-c2coc3cc(O)ccc3c2=O)c(OC)c1O
inactive: locus YAL013W, strain DEP1, active compounds read low 0.991 | locus YAL021C, strain ccr4, active compounds read low 0.979 | locus YAL026C, strain drs2, active compounds read low 0.979 | locus YAL030W, strain snc1, active compounds read low 0.947 | locus YBL061C, strain skt5, active compounds read low 0.973 | locus YBR009C, strain hhf1, active compounds read low 0.966 | locus YBR021W, strain FUR4, active compounds read low 1.12 | locus YBR023C, strain chs3, active compounds read low 0.98 | locus YBR171W, strain sec66, active compounds read low 0.983 | locus YBR229C, strain ROT2, active compounds read low 0.949 | locus YBR231C, strain swc5, active compounds read low 0.989 | locus YBR279W, strain paf1, active compounds read low 0.983 | locus YCL011C, strain gbp2, active compounds read low 0.977 | locus YCL016C, strain dcc1, active compounds read low 0.978 | locus YCL029C, strain bik1, active compounds read low 0.972 | locus YCL061C, strain MRC1, active compounds read low 0.991 | locus YCL069W, strain vba3, active compounds read low 0.981 | locus YCR088W, strain abp1, active compounds read low 0.983 | locus YDL005C, strain med2, active compounds read low 0.977 | locus YDL035C, strain GPR1, active compounds read low 1 | locus YDL040C, strain nat1, active compounds read low 0.987 | locus YDL074C, strain BRE1, active compounds read low 1.03 | locus YDL101C, strain DUN1, active compounds read low 0.97 | locus YDL185W, strain tfp1, active compounds read low 0.968 | locus YDL192W, strain arf1, active compounds read low 0.984 | locus YDR001C, strain nth1, active compounds read low 0.983 | locus YDR069C, strain doa4, active compounds read low 0.947 | locus YDR101C, strain arx1, active compounds read low 0.975 | locus YDR137W, strain rgp1, active compounds read low 0.986 | locus YDR159W, strain sac3, active compounds read low 0.953 | locus YDR162C, strain NBP2, active compounds read low 0.966 | locus YDR195W, strain ref2 0.94 | locus YDR297W, strain sur2, active compounds read low 0.979 | locus YDR318W, strain mcm21, active compounds read low 0.99 | locus YDR334W, strain swr1, active compounds read low 0.967 | locus YDR335W, strain msn5, active compounds read low 0.991 | locus YDR388W, active compounds read low 0.988 | locus YDR392W, strain spt3, active compounds read low 0.945 | locus YDR502C, strain sam2, active compounds read low 0.977 | locus YEL003W, strain gim4, active compounds read low 0.976 | locus YEL037C, strain rad23, active compounds read low 0.967 | locus YEL061C, strain CIN8 (second series), active compounds read low 0.967 | locus YEL061C, strain CIN8, active compounds read low 0.985 | locus YER015W, strain faa2, active compounds read low 0.983 | locus YER016W, strain bim1, active compounds read low 0.986 | locus YER110C, active compounds read low 0.962 | locus YER111C, strain swi4, active compounds read low 0.971 | locus YER155C, strain BEM2 (second series), active compounds read low 0.985 | locus YER155C, strain BEM2, active compounds read low 1 | locus YER167W, strain BCK2, active compounds read low 0.983 | locus YFR010W, strain ubp6, active compounds read low 0.968 | locus YGL078C, strain dbp3, active compounds read low 0.986 | locus YGL086W, strain mad1, active compounds read low 0.971 | locus YGL167C, strain pmr1, active compounds read low 0.959 | locus YGL173C, strain kem1, active compounds read low 0.974 | locus YGL227W, strain vid30, active compounds read low 0.957 | locus YGL240W, strain doc1, active compounds read low 0.977 | locus YGL248W, strain PDE1, active compounds read low 0.982 | locus YGL253W, strain hxk2, active compounds read low 0.989 | locus YGR135W, strain pre9, active compounds read low 1.01 | locus YGR252W, strain gcn5, active compounds read low 1.12 | locus YHR013C, strain ard1, active compounds read low 0.933 | locus YHR027C, strain rpn1, active compounds read low 0.989 | [1] 0.99 | locus YHR079C, strain IRE1 (second series), active compounds read low 0.974 | locus YHR094C, strain hxt1, active compounds read low 0.988 | locus YHR129C, strain ARP1, active compounds read low 0.993 | locus YHR142W, strain chs7, active compounds read low 1 | locus YHR200W, strain rpn10, active compounds read low 0.991 | locus YIL066C, strain RNR3, active compounds read low 0.981 | locus YIL073C, strain SPO22, active compounds read low 0.98 | locus YIL125W, strain kgd1, active compounds read low 0.99 | locus YIR030C, strain dcg1, active compounds read low 0.985 | locus YJL092W, strain hpr5, active compounds read low 0.986 | locus YJL095W, strain BCK1 (second series), active compounds read low 0.986 | [2] 0.978 | locus YJL115W, strain asf1, active compounds read low 0.996 | locus YJL129C, strain trk1, active compounds read low 0.966 | locus YJL134W, strain LCB3, active compounds read low 0.983 | locus YJL154C, strain vps35, active compounds read low 0.977 | locus YJL164C, strain tpk1, active compounds read low 0.969 | locus YJL166W, strain qcr8, active compounds read low 0.98 | locus YJL168C, strain set2, active compounds read low 0.993 | locus YJL187C, strain SWE1 (second series), active compounds read low 0.963 | locus YJL187C, strain SWE1, active compounds read low 0.979 | locus YJR043C, strain POL32, active compounds read low 0.985 | locus YKL009W, strain mrt4, active compounds read low 0.965 | locus YKL068W, active compounds read low 0.975 | locus YKL085W, strain MDH1 (second series), active compounds read low 0.976 | locus YKL085W, strain MDH1, active compounds read low 0.976 | locus YKL160W, strain elf1, active compounds read low 0.999 | locus YKR001C, strain vps1, active compounds read low 1 | locus YKR026C, strain gcn3, active compounds read low 0.961 | locus YKR091W, strain srl3, active compounds read low 0.973 | locus YLL001W, strain dnm1, active compounds read low 1 | locus YLL026W, active compounds read low 0.991 | locus YLL041C, strain sdh2, active compounds read low 0.994 | locus YLR027C, strain aat2, active compounds read low 0.976 | locus YLR039C, strain RIC1, active compounds read low 0.97 | locus YLR058C, strain SHM2, active compounds read low 0.972 | locus YLR102C, strain apc9, active compounds read low 0.991 | locus YLR221C, strain rsa3, active compounds read low 0.966 | locus YLR258W, strain gsy2, active compounds read low 0.983 | locus YLR262C, strain YPT6 (second series), active compounds read low 0.977 | locus YLR262C, strain YPT6, active compounds read low 0.907 | locus YLR268W, strain sec22, active compounds read low 0.989 | locus YLR320W, strain mms22, active compounds read low 0.979 | locus YLR330W, strain CHS5, active compounds read low 0.99 | locus YLR342W, strain FKS1 (second series), active compounds read low 0.987 | locus YLR342W, strain FKS1, active compounds read low 0.967 | locus YLR357W, strain rsc2, active compounds read low 0.947 | locus YLR370C, strain arc18, active compounds read low 0.978 | locus YLR371W, strain rom2, active compounds read low 0.983 | locus YLR384C, strain iki3, active compounds read low 0.975 | locus YLR418C, strain cdc73, active compounds read low 1.01 | locus YML016C, strain PPZ1, active compounds read low 0.993 | locus YML032C, strain rad52, active compounds read low 0.983 | locus YML120C, strain ndi1, active compounds read low 0.971 | locus YML124C, strain tub3, active compounds read low 0.991 | locus YMR058W, strain fet3, active compounds read low 0.977 | locus YMR078C, strain ctf18, active compounds read low 0.982 | locus YMR125W, strain sto1, active compounds read low 0.96 | locus YMR129W, active compounds read low 0.981 | locus YMR205C, strain PFK2, active compounds read low 0.953 | locus YMR223W, strain ubp8, active compounds read low 0.981 | locus YMR231W, strain pep5, active compounds read low 0.982 | locus YMR307W, strain GAS1, active compounds read low 1.16 | locus YNL067W, strain RPL9B, active compounds read low 0.972 | locus YNL071W, strain lat1, active compounds read low 0.984 | locus YNL153C, strain GIM3, active compounds read low 0.954 | locus YNL209W, strain ssb2, active compounds read low 0.982 | locus YNL233W, strain BNI4, active compounds read low 1 | locus YNL248C, strain rpa49, active compounds read low 1 | locus YNL250W, strain rad50, active compounds read low 0.99 | locus YNL271C, strain bni1, active compounds read low 0.987 | locus YNL298W, strain CLA4, active compounds read low 0.992 | locus YNL307C, strain MCK1, active compounds read low 0.995 | locus YNL322C, strain KRE1 (second series), active compounds read low 0.953 | locus YNL322C, strain KRE1, active compounds read low 0.99 | locus YNR049C, strain mso1, active compounds read low 0.972 | locus YNR052C, strain pop2, active compounds read low 0.991 | locus YOL012C, strain htz1 0.858 | locus YOL147C, strain pex11, active compounds read low 0.988 | locus YOR001W, strain rrp6, active compounds read low 1 | locus YOR061W, strain CKA2, active compounds read low 0.966 | locus YOR069W, strain VPS5, active compounds read low 0.997 | locus YOR070C, strain gyp1, active compounds read low 0.985 | locus YOR080W, strain dia2, active compounds read low 0.965 | locus YOR083W, strain WHI5, active compounds read low 0.977 | locus YOR106W, strain vam3, active compounds read low 0.992 | locus YOR136W, strain idh2, active compounds read low 0.99 | locus YOR144C, strain elg1, active compounds read low 0.988 | locus YOR184W, strain ser1, active compounds read low 0.974 | locus YOR265W, strain rbl2, active compounds read low 0.985 | locus YOR270C, strain vph1, active compounds read low 0.977 | locus YOR290C, strain snf2, active compounds read low 0.92 | locus YOR316C, strain cot1, active compounds read low 0.984 | locus YPL051W, strain arl3, active compounds read low 1 | locus YPL055C, strain LGE1, active compounds read low 0.984 | locus YPL078C, strain atp4, active compounds read low 0.982 | locus YPL106C, strain sse1, active compounds read low 0.966 | locus YPL240C, strain hsp82, active compounds read low 1 | locus YPR119W, strain clb2, active compounds read low 0.973 | locus YPR141C, strain kar3, active compounds read low 0.985 | locus YPR163C, strain tif3, active compounds read low 0.997 | locus YPR167C, strain met16, active compounds read low 0.997 | strain wtn01, active compounds read low 0.981

COc1ccc2c(=O)c(-c3ccc(O)cc3)coc2c1
inactive: [1] 0.966 | locus YHR079C, strain IRE1, active compounds read low 0.939 | [2] 0.962 | locus YJR066W, strain TOR1, active compounds read low 0.918 | locus YLR113W, strain HOG1, active compounds read low 0.955 | locus YNL183C, strain NPR1, active compounds read low 0.918 | locus YOR231W, strain MKK1, active compounds read low 0.942 | locus YPL256C, strain CLN2, active compounds read low 0.925
